PubChem BioAssay (NCI)
The panel holds about 83,000 compounds, 20% with a hit somewhere; the sample as a whole holds those more often.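 Values shown are percent growth following 48 h exposure of cells in 96-well plates to a single concentration of compound; below 10 was considered active.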 Activity calls are given as the source filed them.

Columns and labels:
Assay in all cases: NCI-60 one-dose screen, 48 h (100 = growth as untreated, 0 = no growth, -100 = all killed)
Settings in all cases: 10 µM unless noted
[1] = test system: SR leukemia
[2] = test system: RPMI-8226 leukemia
[3] = test system: OVCAR-8 ovarian
[4] = test system: OVCAR-5 ovarian
[5] = test system: OVCAR-4 ovarian
[6] = test system: SK-OV-3 ovarian
[7] = test system: IGROV1 ovarian
[8] = test system: OVCAR-3 ovarian
[9] = test system: HS 578T breast
[10] = test system: NCI/ADR-RES ovarian
[11] = test system: T-47D breast
[12] = test system: BT-549 breast
[13] = test system: MDA-MB-435 melanoma
[14] = test system: SW-620 colon
[15] = test system: MCF7 breast
[16] = test system: HCT-116 colon
[17] = test system: HCC-2998 colon
[18] = test system: KM12 colon

Measured: growth

C#CCOc1ccc(C2=NN(CCCC)C3N=C(Cl)c4ncn(CCCC)c4N23)cc1OCC#C (stereo unspecified)
inactive: [1] 79.1% | [2] 85.2% | [3] 85.9% | [4] 93.6% | [5] 86.2% | [6] 92.3% | [7] 99.2% | [8] 97.2% | [9] 80.6% | [10] 83% | [11] 69.6% | [12] 90.6% | [13] 86.7% | [14] 88.7% | [15] 81.8% | [16] 83.1% | [17] 107% | [18] 88.3%

CCN(CC)CCOc1ccc(/C(=C(\C)Cc2ccc(OC)cc2)c2ccc(O)cc2)cc1
active: [1] -52.4% | [2] -33.2% | [13] -67.8% | [14] -25.2% | [15] -14.8% | [16] -34.8% | [17] 0.439%
inactive: [3] 29% | [4] 69.3% | [5] 46.7% | [6] 64.5% | [7] 47.3% | [8] 46.7% | [9] 33.5% | [10] 53.1% | [11] 20.3% | [12] 56.7% | [18] 32.4%

CCCNNC(=O)c1ccc(CNC(=O)/C=C/c2ccccc2)cc1
inactive: [1] 30.8% [2.5 µM] | [2] 18.9% [2.5 µM] | [3] 20.7% [2.5 µM] | [4] 18.1% [2.5 µM] | [5] 63.2% [2.5 µM] | [7] 30.5% [2.5 µM] | [8] 47.6% [2.5 µM] | [9] 47.3% [2.5 µM] | [10] 21% [2.5 µM] | [12] 77.2% [2.5 µM] | [13] 31.8% [2.5 µM] | [14] 22.9% [2.5 µM] | [15] 30.6% [2.5 µM] | [17] 34.2% [2.5 µM] | [18] 47.1% [2.5 µM]
active: [6] 8.72% [2.5 µM] | [11] 0.925% [2.5 µM] | [16] 1.27% [2.5 µM]

Cc1[nH]c(C(=O)Nc2ccc(C(N)=O)cc2OC(C)C)c(Cl)c1Cl
inactive: [1] 79.2% | [2] 90.4% | [3] 101% | [4] 98.3% | [5] 98.2% | [6] 96.4% | [7] 95.1% | [8] 105% | [9] 88.7% | [10] 112% | [11] 74.9% | [12] 95.4% | [13] 105% | [14] 105% | [15] 88.7% | [16] 98.3% | [17] 110% | [18] 98.5%

Cc1ccc(OCCOCCOCCOCCOc2ccc(C)n(O)c2=S)c(=S)n1O
active: [1] 6.36% | [3] 9.37% | [6] 0.0112% | [10] 1.43% | [11] 8.09% | [17] 5.72%
inactive: [2] 13.4% | [4] 39.1% | [5] 24.4% | [7] 30.9% | [8] 25% | [9] 44% | [12] 14.1% | [13] 29.4% | [14] 25.7% | [15] 10.1% | [16] 14.3% | [18] 18.6%

O=C(Nc1ncc(Cc2ccc(Cl)cc2)s1)C1=NCCCCN1
inactive: [1] 106% | [2] 97% | [3] 106% | [4] 105% | [5] 105% | [6] 106% | [7] 107% | [8] 110% | [9] 109% | [10] 106% | [11] 92.5% | [12] 104% | [13] 101% | [14] 103% | [15] 89.1% | [16] 100% | [17] 118% | [18] 103%

CCCCCN(CCCCC)CC(O)c1c(Cl)ccc2ccccc12 (stereo unspecified)
inactive: [1] 32.9% | [2] 66.2% | [3] 87.5% | [4] 65.8% | [5] 79.5% | [6] 93.6% | [7] 63% | [8] 90.7% | [9] 80% | [10] 77.8% | [11] 69% | [12] 105% | [13] 84.2% | [14] 46.1% | [15] 72.2% | [16] 37.2% | [17] 70.8% | [18] 75.9%

N#CC1=C(N)Oc2c(ccc3ccccc23)C1c1cc2ccccc2n2nnnc12 (stereo unspecified)
active: [1] 3.88% | [2] -8.74% | [8] -20.7% | [10] 0.93% | [13] -27.7% | [14] 9.58% | [15] 9.81% | [16] -5.37%
inactive: [3] 26.6% | [4] 39.4% | [5] 65% | [6] 12.5% | [7] 33.3% | [9] 17.7% | [11] 25% | [12] 16.2% | [17] 46.9% | [18] 18.1%

CCOc1ccc(N2C(=O)CCSC2=S)cc1
inactive: [1] 116% | [2] 104% | [3] 104% | [4] 107% | [5] 109% | [6] 101% | [7] 99.1% | [8] 114% | [9] 105% | [10] 105% | [11] 104% | [12] 108% | [13] 98% | [14] 104% | [15] 100% | [16] 112% | [17] 104% | [18] 107%

COc1ccc(/C=C\c2cc(OC)c(OC)c(OC)c2)cc1OCC(=O)Nc1nc2ccccc2s1
inactive: [2] 22.5% | [3] 19% | [4] 65% | [5] 49.2% | [6] 30.4% | [9] 11.3% | [10] 12.7% | [11] 18.5% | [12] 38.7% | [14] 30% | [17] 35.6%
active: [1] 9.4% | [7] 3.36% | [8] 0.388% | [13] -2.64% | [15] 9.7% | [16] 5.14% | [18] 5.76%

Cn1cc(-c2nc(-c3c[nH]c4c(Cl)nccc34)cs2)c2ccccc21
inactive: [1] 73.7% | [2] 87.2% | [3] 91.1% | [4] 120% | [5] 86.4% | [6] 108% | [7] 105% | [8] 107% | [9] 108% | [10] 98% | [11] 87.1% | [12] 110% | [13] 96.4% | [14] 99.4% | [15] 44.7% | [16] 94.4% | [17] 94.5% | [18] 95.9%

O=C(O)c1nn(-c2ccc(Cl)cc2)nc1N1CCCC1
inactive: [1] 99% | [2] 101% | [3] 96% | [4] 94.9% | [5] 91.2% | [6] 97.2% | [7] 93% | [8] 105% | [9] 97% | [10] 99.5% | [11] 94.4% | [12] 95.4% | [13] 100% | [14] 90.6% | [15] 91% | [16] 101% | [17] 103% | [18] 107%
